Here are results for eight compounds from PubChem BioAssay (NCI).

The panel holds about 83,000 compounds, 20% with a hit somewhere; the sample as a whole holds those more often.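 Results are percent growth after 48 hours of single-concentration exposure. 100 means growth as in untreated cells, lower positive values show inhibition; negative values down to -100 show cell death.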 A number with no mark means an inactive call. Calls of active or inactive are those of the source. Rule for the calls: active = growth percent below 10; inactive = the rest.

Common to all, as to assay: NCI-60 one-dose screen, 48 h (100 = growth as untreated, 0 = no growth, -100 = all killed)
Common to all, as to settings: 10 µM unless noted

Experiment [1] deals with DU-145 prostate.
Experiment [2] relates to K-562 leukemia.
Experiment [3] concerns MALME-3M melanoma.
The subject of experiment [4] is MDA-MB-231 breast.
In experiment [5] the test system is RXF 393 renal.
The subject of experiment [6] is SF-268 CNS.
In experiment [7] the test system is SF-295 CNS.
The subject of experiment [8] is SF-539 CNS.
Experiment [9] deals with UACC-257 melanoma.
Experiment [10] deals with M14 melanoma.
In experiment [11] the test system is HCT-15 colon.
Experiment [12] concerns HT29 colon.
Experiment [13] deals with SNB-75 CNS.
For experiment [14], the system named is SNB-19 CNS.
Experiment [15] concerns U251 CNS.
Experiment [16] relates to PC-3 prostate.
Experiment [17] relates to SK-MEL-5 melanoma.
Experiment [18] has as its system UACC-62 melanoma.
The subject of experiment [19] is LOX IMVI melanoma.
Experiment [20] has as its system SK-MEL-28 melanoma.

With `O=C(N/N=C/c1occc1Br)c1[nH]c2ccc(Br)cc2c1-c1ccccc1`, the growth in [1] was -78.4% (active); in [2], 6.6% (active); in experiment [3], -94.9% (active); in experiment [4], -83.1% (active); in experiment [5], -88.2% (active); in [6], -65.9% (active). Besides, the growth in experiment [7] is -91.2% (active); in experiment [8] it was -100% (active); in [9] it was -68.2% (active); in [10], -84.5% (active); in experiment [11], -78% (active); in experiment [12], -68.7% (active). In addition, the growth in experiment [13] is -78.2% (active); in experiment [14] it was -97.1% (active); in experiment [15], -82.6% (active); in [16] it was -51.3% (active); in [17], -97.6% (active); in [18], -95% (active). Also, the growth in experiment [19] is -100% (active); in experiment [20], -96.5% (active).

Regarding `O=C(O)CC1S/C(=N/N=C/c2nc3ccccc3s2)NC1=O` (stereo not given), the growth in experiment [1] was 95.8%; in [2], 94.1%; in experiment [3] it was 107%; in experiment [4], 102%; in [5] it was 134%; in experiment [6], 85.5%. For the same compound, the growth in [7] is 104%; in [8], 98.1%; in experiment [9], 105%; in experiment [10] it was 90.4%; in experiment [11] it was 76.5%; in [12] it was 114%. Also, the growth was 96.9% in experiment [13]; 96.3% in [14]; 89.8% in experiment [15]; 103% in experiment [16]; 96.9% in [17]; 114% in [18]. Also, the growth in [19] is 100%; in experiment [20], 117%.

Consider `CS(=O)(=O)c1ccc(-n2nc(C(=O)NCc3ccccc3)cc2-c2ccc(Cl)cc2)cc1`, for which the growth in experiment [1] was 91.4%; in [2], 49.4%; in [3], 112%; in experiment [4], 96.3%; in experiment [5], 94.9%; in [6], 82.2%. Besides, the growth is 73.6% in experiment [7]; 99.4% in experiment [8]; 98.9% in experiment [9]; 93.9% in experiment [10]; 66.3% in experiment [11]; 74% in experiment [12]. The growth in experiment [13] is 89.7%; in experiment [14], 78.9%; in [15], 80.7%; in experiment [16], 75.5%; in experiment [17], 71.5%; in experiment [18], 73.9%. The growth in [19] was 89.4%; in experiment [20], 112%.

For `CC1=C(C(=O)OCc2ccccc2)C(c2cccc3ccccc23)n2c(nc3ccccc32)N1` (stereo not given), the growth in experiment [1] was 28.9%; in experiment [2], 11.7%; in [3], 16.8%; in experiment [4] it was 37.9%; in [5], 0.534% (active); in [6], 44.9%. The growth was 10.5% in experiment [7]; 11.8% in experiment [8]; 40.7% in experiment [9]; 23.9% in experiment [10]; 21.7% in experiment [11]; 3.87% (active) in experiment [12]. Also, the growth in experiment [13] is -15.1% (active); in [14], 40.9%; in experiment [15], 24.9%; in experiment [16], 22.8%; in experiment [17] it was 3.71% (active); in experiment [18], 17.3%. In addition, the growth in [19] is 36.1%; in experiment [20] it was 50.5%.

As for `O=c1[nH]c2ccccc2cc1COc1ccc(Nc2nccc(-c3ccc(Cl)cc3)n2)cc1`, the growth in [1] was 89%; in experiment [2] it was 95.2%; in experiment [3], 105%; in [4] it was 105%; in [5] it was 91.8%; in experiment [6], 105%. In addition, the growth in experiment [7] was 90.8%; in experiment [8] it was 91.6%; in experiment [9], 107%; in experiment [10], 107%; in experiment [11], 101%; in experiment [12], 105%. The growth in [13] was 60.5%; in experiment [14], 93.4%; in [15], 86.5%; in experiment [16], 106%; in experiment [17], 99.1%; in [18], 94.4%. The growth in experiment [19] is 96%; in [20] it was 105%.

For the compound `Cn1cc(-c2cc(N)n3nc(-c4c[nH]c5ccc(Cl)cc45)cc3n2)c2cccnc21`, the growth in experiment [1] was -87.6% (active); in experiment [2] it was -24.9% (active); in experiment [3], -92.3% (active); in [4], -82.3% (active); in experiment [5] it was -73.4% (active); in experiment [6], -47.4% (active). The growth in [7] is -92.6% (active); in experiment [8], -95.6% (active); in experiment [9], -85.5% (active); in experiment [10] it was -90.5% (active); in experiment [11], -56.7% (active); in experiment [12], -44.7% (active). Moreover, the growth is -57.5% (active) in experiment [13]; -78.3% (active) in experiment [14]; -82% (active) in experiment [15]; -51.6% (active) in [16]; -97.4% (active) in experiment [17]; -86.4% (active) in [18]. The growth was -93.6% (active) in [19] and -93.7% (active) in [20].

For `O=C(c1ccc(Cl)cc1)C1[C@H](c2ccccc2Cl)[C@@H](c2ccccc2)NC12C(=O)Nc1ccc(Br)cc12` (stereo not given in full), the growth was -34.7% (active) in experiment [1]; -43.2% (active) in experiment [2]; -64.2% (active) in experiment [3]; -95.4% (active) in experiment [4]; -93.5% (active) in experiment [5]; -45.1% (active) in experiment [6]. Besides, the growth in [7] is -88.1% (active); in [8], -85.2% (active); in experiment [9], -30.7% (active); in [10], -88.5% (active); in [11], -83.8% (active); in [12], -82.3% (active). The growth in experiment [13] is -28.7% (active); in experiment [14], -54.6% (active); in experiment [15] it was -71.6% (active); in [16], -27.9% (active); in experiment [17] it was -95.5% (active); in experiment [18], -86.2% (active). The growth in experiment [19] was -100% (active); in experiment [20] it was -95.4% (active).

`COc1ccc2[nH]cc(-c3cc(N)n4nc(-c5c[nH]c6ccccc56)cc4n3)c2c1`: the growth in experiment [1] was 42.6%; in experiment [2], 3.51% (active); in experiment [3] it was -93.4% (active); in [4] it was -69.9% (active); in [5] it was -72.2% (active); in experiment [6] it was 80.4%. Also, the growth in experiment [7] was -75.9% (active); in experiment [8] it was -95.2% (active); in [9], -92.3% (active); in [10] it was -58.6% (active); in experiment [11], -79.2% (active); in experiment [12], -63.8% (active). The growth was 82.1% in [13]; 13.9% in experiment [14]; -68.2% (active) in experiment [15]; 10.9% in experiment [16]; -93.2% (active) in [17]; -81% (active) in [18]. Besides, the growth is -85.8% (active) in experiment [19] and -99% (active) in [20].
